5 compounds from PubChem BioAssay can be followed below.

Molecules are shown by their SMILES. The source made the active and inactive calls.

Assay [1] has as its system PRMT1 (protein arginine N-methyltransferase 1). Nature of the assay: PRMT1 binders on small-molecule microarrays, primary screen, biochemical, small-molecule microarray, 635 nm fluorescence (AID 1088).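 Also: binding of Prmt1 protein to compounds spotted on small-molecule microarray slides.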 The settings on record: small-molecule microarray binding, higher = more signal.
Assay [2] in a line: yeast growth modulation, basal conditions, primary screen, YJM789 clinical isolate, OD600, 24 h (AID 1089).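 Also: growth of clinical yeast isolate S. cerevisiae YJM 789 seeded 1000 cells per well; test concentration not given here.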 To be noted: S. cerevisiae YJM789 growth, higher = more signal, called active from +8 up or from −8 down.
A short description of assay [3]: fission yeast growth modulation, primary screen, strain 972, OD600, 24 h, no modulator (AID 1090).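 Also: basal condition with compound alone and no growth modifier present; test concentration not given here.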 To be noted: S. pombe 972 growth, higher = more signal, called active from +8 up or from −8 down.
Assay [4] can be described thus: S. cerevisiae growth modulation with rapamycin, primary screen, strain BY4716, OD600, 96 h (AID 1091). Also: test concentration not given here. To be noted: higher = more signal, called active from +8 up or from −8 down.
Assay [5] deals with Torsin-1A-interacting protein 2 (Homo sapiens) (UniProt Q8NFQ8). Nature of the assay: LULL1 binders on small-molecule microarray, primary screen, cell lysate, human LULL1 lysate, 635/667 nm fluorescence (AID 1092).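 Also: probe is lysate of COS7 cells overexpressing human LULL1; score merges per-feature 667 nm fluorescence with signal-to-noise.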 To be noted: hLULL1 lysate binding, 635 nm fluorescence, higher = more signal.
A short description of assay [6]: E. coli growth modulation, two-sided OD650, primary screen, E. coli filamentation project, strain DRC41, 24 h (AID 1093).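 Also: MC1000 strain lacking acrAB efflux and sulA so SOS filamentation is blocked; test concentration not given here.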 The settings on record: OD650, 24 h, higher = more signal, called active from +8 up or from −8 down.
The nature of assay [7]: small-molecule microarray binders of probe aLefty2, primary screen, biochemical, biotinylated probe, 635/667 nm fluorescence (AID 1094).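 Also: score merges spot fluorescence near 667 nm with spot signal-to-noise ratio.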 To be noted: higher = more signal.
For assay [8], the system named is Noggin (protein binding on small-molecule microarray). As to the kind of experiment: Noggin binders on small-molecule microarray, primary screen, biochemical, 635/667 nm fluorescence (AID 1095).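 Also: score merges 667 nm feature fluorescence with signal to noise over triplicate slides.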 To be noted: 635 nm fluorescence, higher = more signal.
The target in assay [9] is Neurogenic locus notch homolog protein 3 (Homo sapiens) (UniProt Q9UM47). As to the kind of experiment: NOTCH3 binders on small-molecule microarray, primary screen, biochemical, 635/667 nm fluorescence (AID 1096). To be noted: NOTCH3 binding, 635 nm fluorescence, higher = more signal.
A short description of assay [10]: small-molecule microarray binders of probe aEGFR, primary screen, biochemical, biotinylated probe, 635/667 nm fluorescence (AID 1097).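 Also: probe is a biotinylated anti-EGFR antibody binding compounds printed on slides; score combines fluorescence near 667 nm and signal to noise of each spot.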 The settings on record: higher = more signal.
Assay [11] relates to Plasmodium falciparum Sir2 (PF13_0152, Sir2A). Nature of the assay: pfSir2 binders on small-molecule microarrays, primary screen, biochemical, small-molecule microarray, 635 nm fluorescence (AID 1098).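 Also: score merges spot fluorescence intensity with its signal-to-noise ratio.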 The settings on record: small-molecule microarray binding, fluorescence 635 nm; higher = more signal.
The nature of assay [12]: small-molecule microarray binders of probe aDKK1, primary screen, biochemical, biotinylated probe, 635/667 nm fluorescence (AID 1099).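 Also: score merges 667nm spot fluorescence with signal to noise across triplicate slides; reference of the scale not given here.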 To be noted: higher = more signal.
Assay [13] is described as follows: small-molecule microarray binders of probe aCHRDL2, primary screen, biochemical, biotinylated probe, 635/667 nm fluorescence (AID 1100). To be noted: higher = more signal.
Assay [14] is described as follows: splicing luciferase reporter signal modulators, primary screen, spliceosome inhibition project, cell-based, HEK293, splice +/- reporter (AID 1101).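 Also: HEK293 cells carrying a splicing-competent luciferase reporter gene; test concentration not given here.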 The settings on record: luminescence, 24 h, higher = more signal, called active from +8 up or from −8 down. A general note: In a reporter assay the amount or activity of a reporter protein is the signal.
Assay [15] deals with Fibroblast growth factor 10 (Homo sapiens) (UniProt O15520). Nature of the assay: FGF10 binders on small-molecule microarrays, primary screen, biochemical, small-molecule microarray, 635 nm fluorescence (AID 1102). The settings on record: FGF10 binding, fluorescence 635 nm, higher = more signal.
The subject of assay [16] is glycogen synthase kinase-3 (GSK3A per assay name; protocol says GSK3B). As to the kind of experiment: GSK3 binders on small-molecule microarrays, primary screen, biochemical, small-molecule microarray, 635 nm fluorescence, GSK3A (AID 1103). Also: the record names both GSK3A and GSK3B. The settings on record: small-molecule microarray binding, fluorescence 635 nm; higher = more signal.
In assay [17] the target is Epidermal growth factor receptor (Homo sapiens) (UniProt P00533). As to the kind of experiment: EGFR binders on small-molecule microarrays, primary screen, biochemical, small-molecule microarray, 635 nm fluorescence (AID 1104).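 Also: score merges 667 nm emission intensity with spot signal to noise over triplicate slides.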 To be noted: EGFR binding, higher = more signal.
In assay [18] the target is Follistatin-related protein 3 (Homo sapiens) (UniProt O95633). Nature of the assay: FSTL3 binders on small-molecule microarrays, primary screen, biochemical, small-molecule microarray, 635 nm fluorescence (AID 1105).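 Also: score merges emission near 667 nm and signal to noise per printed spot across three slides.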 To be noted: FSTL3 binding, higher = more signal.
The target of assay [19] is Dickkopf-related protein 1 (Homo sapiens) (UniProt O94907). As to the kind of experiment: DKK1 binders on small-molecule microarrays, primary screen, biochemical, small-molecule microarray, 635 nm fluorescence scan (AID 1106).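 Also: score merges emission near 667 nm with signal to noise over three replicate slides.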 The settings on record: DKK1 binding, higher = more signal.
Assay [20] concerns Inhibin beta A chain (activin A). Nature of the assay: INHBA (activin A) binders on microarrays, primary screen, biochemical, small-molecule microarray, 635 nm fluorescence scan (AID 1107).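 Also: mouse activin A protein probed at 4.33 µg/mL on printed slides; score merges bound-protein fluorescence near 667 nm with spot signal-to-noise.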 The settings on record: small-molecule microarray binding, higher = more signal.

Follistatin-related protein 3 (Homo sapiens), sequence (O95633 whole entry, looked up): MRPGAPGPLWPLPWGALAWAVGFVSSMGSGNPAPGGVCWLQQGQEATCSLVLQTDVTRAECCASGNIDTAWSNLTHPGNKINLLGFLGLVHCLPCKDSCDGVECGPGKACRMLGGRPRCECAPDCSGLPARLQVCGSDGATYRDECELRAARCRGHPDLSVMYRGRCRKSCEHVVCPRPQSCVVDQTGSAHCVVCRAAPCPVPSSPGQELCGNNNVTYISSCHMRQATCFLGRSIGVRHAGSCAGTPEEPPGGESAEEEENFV
Torsin-1A-interacting protein 2 (Homo sapiens), sequence (Q8NFQ8 whole entry, looked up): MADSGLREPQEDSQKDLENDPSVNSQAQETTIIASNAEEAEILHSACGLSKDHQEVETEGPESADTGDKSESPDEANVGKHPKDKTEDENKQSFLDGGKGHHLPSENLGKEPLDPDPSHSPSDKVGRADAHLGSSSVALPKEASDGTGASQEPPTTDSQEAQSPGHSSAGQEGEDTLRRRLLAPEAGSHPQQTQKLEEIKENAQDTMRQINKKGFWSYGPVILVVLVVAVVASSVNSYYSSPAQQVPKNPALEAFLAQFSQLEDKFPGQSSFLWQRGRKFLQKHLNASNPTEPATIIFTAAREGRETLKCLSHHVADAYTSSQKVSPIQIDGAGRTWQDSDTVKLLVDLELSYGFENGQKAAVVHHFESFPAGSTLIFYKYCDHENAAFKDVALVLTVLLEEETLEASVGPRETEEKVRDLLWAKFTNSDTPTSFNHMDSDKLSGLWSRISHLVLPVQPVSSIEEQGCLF
Epidermal growth factor receptor (Homo sapiens), sequence (P00533 whole entry, looked up): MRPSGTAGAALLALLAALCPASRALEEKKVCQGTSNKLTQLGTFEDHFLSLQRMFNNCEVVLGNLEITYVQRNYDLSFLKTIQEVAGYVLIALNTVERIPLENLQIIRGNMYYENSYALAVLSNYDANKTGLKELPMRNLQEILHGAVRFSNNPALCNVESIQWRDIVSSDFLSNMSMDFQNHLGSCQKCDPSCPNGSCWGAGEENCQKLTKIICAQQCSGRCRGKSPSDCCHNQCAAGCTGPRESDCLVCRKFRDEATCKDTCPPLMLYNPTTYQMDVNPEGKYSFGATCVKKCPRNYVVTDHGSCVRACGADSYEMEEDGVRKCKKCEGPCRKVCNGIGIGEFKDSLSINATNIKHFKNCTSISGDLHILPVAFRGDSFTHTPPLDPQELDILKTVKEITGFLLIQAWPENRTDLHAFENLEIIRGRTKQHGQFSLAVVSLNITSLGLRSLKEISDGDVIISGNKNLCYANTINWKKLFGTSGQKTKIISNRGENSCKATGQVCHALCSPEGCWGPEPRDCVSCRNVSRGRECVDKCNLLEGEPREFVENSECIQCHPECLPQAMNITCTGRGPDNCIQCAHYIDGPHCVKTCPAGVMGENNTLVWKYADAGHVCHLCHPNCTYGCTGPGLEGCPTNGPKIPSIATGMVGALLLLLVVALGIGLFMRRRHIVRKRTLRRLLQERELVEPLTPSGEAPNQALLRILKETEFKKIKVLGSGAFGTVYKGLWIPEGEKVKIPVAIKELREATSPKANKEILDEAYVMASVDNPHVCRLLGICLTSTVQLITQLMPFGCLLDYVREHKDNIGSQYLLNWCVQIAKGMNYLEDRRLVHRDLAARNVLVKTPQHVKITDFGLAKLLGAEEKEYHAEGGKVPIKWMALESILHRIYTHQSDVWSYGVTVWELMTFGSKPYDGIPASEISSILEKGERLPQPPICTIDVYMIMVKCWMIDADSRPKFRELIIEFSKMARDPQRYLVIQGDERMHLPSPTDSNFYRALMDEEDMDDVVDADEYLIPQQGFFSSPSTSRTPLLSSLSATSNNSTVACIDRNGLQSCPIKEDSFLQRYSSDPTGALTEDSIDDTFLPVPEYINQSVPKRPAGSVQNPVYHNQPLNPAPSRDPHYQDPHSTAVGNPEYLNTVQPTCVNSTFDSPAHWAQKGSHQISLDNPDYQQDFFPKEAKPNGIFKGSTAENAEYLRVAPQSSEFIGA
Dickkopf-related protein 1 (Homo sapiens), sequence (O94907 whole entry, looked up): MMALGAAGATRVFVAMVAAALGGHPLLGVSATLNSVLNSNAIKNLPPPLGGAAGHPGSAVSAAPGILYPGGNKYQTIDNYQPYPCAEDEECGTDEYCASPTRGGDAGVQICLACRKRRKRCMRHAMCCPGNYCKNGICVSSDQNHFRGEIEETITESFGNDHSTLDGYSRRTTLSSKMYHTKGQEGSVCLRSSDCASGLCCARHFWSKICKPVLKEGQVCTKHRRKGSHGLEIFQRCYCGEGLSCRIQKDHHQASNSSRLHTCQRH
Fibroblast growth factor 10 (Homo sapiens), sequence (O15520 whole entry, looked up): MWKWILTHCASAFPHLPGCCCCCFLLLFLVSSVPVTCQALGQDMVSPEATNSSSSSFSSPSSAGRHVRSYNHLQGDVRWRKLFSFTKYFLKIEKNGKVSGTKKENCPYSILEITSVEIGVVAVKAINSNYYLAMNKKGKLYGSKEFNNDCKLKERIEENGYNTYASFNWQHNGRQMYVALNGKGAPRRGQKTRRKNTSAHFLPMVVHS
Neurogenic locus notch homolog protein 3 (Homo sapiens), sequence (Q9UM47 whole entry, looked up): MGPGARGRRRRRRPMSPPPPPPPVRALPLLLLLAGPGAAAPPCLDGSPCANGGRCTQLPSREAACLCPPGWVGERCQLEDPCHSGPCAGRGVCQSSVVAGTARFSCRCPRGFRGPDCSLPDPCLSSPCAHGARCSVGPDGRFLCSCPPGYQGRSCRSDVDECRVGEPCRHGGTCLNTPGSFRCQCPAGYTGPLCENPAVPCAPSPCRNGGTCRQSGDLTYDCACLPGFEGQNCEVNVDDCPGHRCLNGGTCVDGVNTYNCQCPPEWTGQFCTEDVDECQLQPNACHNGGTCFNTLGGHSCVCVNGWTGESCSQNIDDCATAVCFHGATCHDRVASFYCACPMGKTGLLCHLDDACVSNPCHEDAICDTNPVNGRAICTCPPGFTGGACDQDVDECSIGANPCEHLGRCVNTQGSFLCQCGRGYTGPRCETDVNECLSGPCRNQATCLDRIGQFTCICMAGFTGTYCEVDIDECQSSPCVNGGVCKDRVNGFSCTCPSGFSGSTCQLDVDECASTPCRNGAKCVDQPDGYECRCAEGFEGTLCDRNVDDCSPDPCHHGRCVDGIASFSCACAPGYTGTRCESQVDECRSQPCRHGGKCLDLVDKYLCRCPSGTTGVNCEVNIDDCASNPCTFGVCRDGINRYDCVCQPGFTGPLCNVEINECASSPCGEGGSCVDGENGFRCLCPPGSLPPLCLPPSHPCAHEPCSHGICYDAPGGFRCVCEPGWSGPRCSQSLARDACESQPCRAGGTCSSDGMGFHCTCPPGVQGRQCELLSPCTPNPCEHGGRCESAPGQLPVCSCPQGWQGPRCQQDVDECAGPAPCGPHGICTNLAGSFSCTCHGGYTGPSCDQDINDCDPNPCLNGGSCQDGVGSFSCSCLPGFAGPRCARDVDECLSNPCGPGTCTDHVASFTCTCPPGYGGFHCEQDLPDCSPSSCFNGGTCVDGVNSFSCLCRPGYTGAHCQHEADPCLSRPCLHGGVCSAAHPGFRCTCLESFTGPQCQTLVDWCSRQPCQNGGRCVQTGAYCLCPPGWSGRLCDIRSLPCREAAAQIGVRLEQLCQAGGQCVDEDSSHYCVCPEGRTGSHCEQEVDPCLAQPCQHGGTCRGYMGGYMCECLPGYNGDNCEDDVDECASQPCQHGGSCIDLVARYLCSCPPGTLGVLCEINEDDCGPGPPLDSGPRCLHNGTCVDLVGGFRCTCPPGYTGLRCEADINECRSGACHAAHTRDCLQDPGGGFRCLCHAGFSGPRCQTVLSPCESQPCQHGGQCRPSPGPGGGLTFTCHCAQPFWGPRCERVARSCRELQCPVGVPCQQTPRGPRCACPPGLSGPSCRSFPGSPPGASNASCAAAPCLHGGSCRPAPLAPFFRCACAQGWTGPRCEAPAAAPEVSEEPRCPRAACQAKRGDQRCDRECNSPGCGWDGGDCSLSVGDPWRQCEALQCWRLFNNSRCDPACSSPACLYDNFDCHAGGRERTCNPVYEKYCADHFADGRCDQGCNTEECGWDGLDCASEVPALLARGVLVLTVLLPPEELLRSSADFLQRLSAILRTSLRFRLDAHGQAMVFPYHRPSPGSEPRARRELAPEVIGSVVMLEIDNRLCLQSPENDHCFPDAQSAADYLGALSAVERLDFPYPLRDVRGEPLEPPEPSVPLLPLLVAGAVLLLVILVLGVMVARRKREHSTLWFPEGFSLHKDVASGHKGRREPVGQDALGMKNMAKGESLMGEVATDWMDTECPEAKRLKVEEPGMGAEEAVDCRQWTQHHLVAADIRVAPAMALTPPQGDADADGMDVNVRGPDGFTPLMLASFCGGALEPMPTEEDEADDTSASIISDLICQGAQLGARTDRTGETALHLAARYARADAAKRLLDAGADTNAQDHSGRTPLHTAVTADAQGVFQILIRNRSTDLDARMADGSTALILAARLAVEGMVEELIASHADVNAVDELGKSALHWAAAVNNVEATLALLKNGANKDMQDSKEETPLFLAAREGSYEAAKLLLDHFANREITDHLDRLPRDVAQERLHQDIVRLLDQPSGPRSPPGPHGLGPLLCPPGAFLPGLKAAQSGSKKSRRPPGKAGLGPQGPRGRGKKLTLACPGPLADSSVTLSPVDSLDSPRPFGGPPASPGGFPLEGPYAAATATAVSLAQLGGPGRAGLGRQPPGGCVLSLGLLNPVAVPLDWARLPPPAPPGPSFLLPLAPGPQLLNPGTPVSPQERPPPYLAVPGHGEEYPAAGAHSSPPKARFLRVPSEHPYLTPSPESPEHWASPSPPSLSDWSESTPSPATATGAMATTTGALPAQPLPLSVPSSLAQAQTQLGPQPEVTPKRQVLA

Turning to `C=C(C(=O)CC[C@@H](OC(C)=O)c1ccc(OCCO)cc1)C(C)C`, the composite z-score in assay [1] is 0.387; in assay [5], 1.45; in assay [7], -0.114; in assay [8] it was -0.053; in assay [9] it was -0.054; in assay [10] it was 0.0073. The composite z-score in [11] is 0.167; in assay [12] it was -0.0523; in [13], 0.104; in assay [15], 1.57; in assay [16] it was -0.117; in assay [17] it was -0.544. For the same compound, the composite z-score in assay [18] is -0.152; in [19], -0.207; in assay [20], 0.815. Besides, the z-score in [2] is -1.33 (inactive); in assay [3] it was -1.38 (inactive); in [4], -0.423 (inactive); in [6], 0.278 (inactive); in assay [14], 1.02 (inactive).

Consider `CCOC(=O)C1=CC[C@@H](c2ccccc2)N(S(=O)(=O)c2ccc(C)cc2)[C@H]1c1ccc(C#N)cc1`, for which the composite z-score is 0.852 in assay [1]; 2.73 in assay [5]; 0.0163 in [7]; -0.232 in assay [8]; 1.11 in [9]; 0.136 in [10]. Also, the composite z-score in [11] was 0.802; in [12], 1.17; in assay [13], 1.18; in assay [15], 0.278; in assay [16] it was 1.29; in assay [17] it was -0.18. Besides, the composite z-score is 0.272 in [18], -0.972 in assay [19] and 0.676 in assay [20]. Besides, the z-score is -0.624 (inactive) in [2]; 0.553 (inactive) in assay [3]; 1.18 (inactive) in [4]; -0.883 (inactive) in [6]; -0.29 (inactive) in assay [14].

As to `CCCC[C@H]1C[C@@H]1[C@@H]1N(P(=O)(c2ccccc2)c2ccccc2)[C@](CO)(c2ccccc2)CC12CC2`, the composite z-score in assay [1] is -0.153; in [5], 2.51; in assay [7], 0.325; in assay [8], -0.686; in assay [9], -0.318; in [10], 0.0585. Besides, the composite z-score in assay [11] is 1.09; in assay [12], 0.639; in assay [13], 1.01; in assay [15], 0.104; in assay [16] it was -0.571; in assay [17], -0.395. Besides, the composite z-score in [18] was -0.177; in assay [19], -1.47; in [20], 0.846. The z-score in assay [2] is -0.485 (inactive); in [3], -0.485 (inactive); in assay [4] it was 5.22 (inactive); in [6], -1.08 (inactive); in [14] it was -4.35 (inactive).

Consider `O=C(NCC(O)CO)[C@]1(CCS(=O)(=O)c2ccccc2)N=C(c2ccc(OCCCO)cc2)O[C@@H]1c1ccccc1` (stereo not given in full), for which the composite z-score was -0.214 in assay [1]; 3.67 in [5]; -0.0949 in assay [7]; -0.203 in assay [8]; -0.256 in [9]; -0.0913 in assay [10]. The composite z-score is 1.11 in assay [11]; 1.28 in [12]; 1.34 in assay [13]; 0.305 in assay [15]; 0.516 in assay [16]; -0.498 in assay [17]. The values for the composite z-score in assay [18], in [19] and in assay [20] were -0.365, -0.868 and 0.529, respectively. Besides, the z-score is -0.59 (inactive) in [2]; -0.149 (inactive) in [3]; -0.92 (inactive) in assay [4]; 0.169 (inactive) in assay [6]; 0.833 (inactive) in assay [14].

`CC(=O)n1cc(C(O)C2C=CC3C(=O)N(c4ccccc4)C(=O)C3N2Nc2ccc(C#N)cc2)c2ccccc21` (stereo not given): the composite z-score is 1.33 in [1]; 3.4 in assay [5]; 0.401 in assay [7]; -0.244 in assay [8]; 0.48 in [9]; -0.0804 in [10]. The composite z-score was 0.696 in assay [11]; 0.415 in assay [12]; 1.07 in assay [13]; 0.879 in assay [15]; 0.186 in [16]; -0.105 in assay [17]. The composite z-score in assay [18] is 0.0519; in assay [19], -0.817; in assay [20], 0.854. Further, the z-score in assay [2] was -0.589 (inactive); in assay [3], 1.09 (inactive); in assay [4], 1.85 (inactive); in assay [6], -0.795 (inactive); in assay [14], 0.888 (inactive).
